# Experimental data from PubChem BioAssay (NCI).
# The panel holds about 83,000 compounds, 20% with a hit somewhere; the sample as a whole holds those more often.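 Assay: single dose, 48 h. Readout: percent growth (0 = no net growth; negative = cell death). Active: <10.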 A number with no mark means an inactive call. Calls of active or inactive are those of the source.
# Tested on: MOLT-4 leukemia
# Experiment: NCI-60 one-dose screen, 48 h (100 = growth as untreated, 0 = no growth, -100 = all killed)
# Settings: 10 µM unless noted
# Protocol: Growth inhibition of the MOLT-4 human tumor cell line is measured as a screen for anti-cancer activity. Cells are grown in 96 well plates and exposed to the test compound for 48 hours. Compounds are tested at a single concentration, which is 10^-5 M for most compounds. The reported endpoint is percent growth (GI% or GIPRCNT), where numbers from 0 - 100% represent growth inhibition, and numbers from -100% - 0 represent cell death. For example, a value of 40 represents 60% growth inhibition. A value of 0 means no net growth occurred over the course of the experiment. A value of -40 indicates 40% of cells at the beginning of the experiment died by the end of the experiment. A value of -100 means all cells are dead at the end of the experiment.
# NCI-60 Human Tumor Cell Lines Screen was performed using the standard one-dose NCI protocol, which is described in more detail at https://dtp.cancer.gov/discovery_development/nci-60/default.htm.
# Compounds with GIPRCNT values below 10 were considered active. Activity score was based on GIPRCNT using the following formula: […]
# Score is 0 for GIPRCNT values of 100 or above, 50 for GIPRCNT values of 0, and 100 for GIPRCNT values of -100.
row,Structure (SMILES),growth
1,O=C(NCCc1ccccc1)C1CCC(=O)N1Cc1ccc(Br)cc1 (stereo not given),94%
2,N=C(N)/N=C(\CCc1nc2ccccc2[nH]1)c1nc2ccccc2[nH]1,107%
3,COc1cc(C2C=C(c3ccc(C)cc3)Nc3nc(SC)[nH]c(=O)c32)ccc1Oc1ccnc2cc(Cl)ccc12 (stereo not given),63.9%
4,O=C(Nc1ccc(C2=NCCCN2)cc1)Nc1ccc(C2=NCCCN2)cc1,71.6%
5,O=C(/C=C/c1ccc(O)c(O)c1)N1CCN(c2ccc(Cl)cc2)CC1,27.3%
6,COc1cc([C@@H]2c3cc4c(cc3C(O[C@@H]3O[C@@H]5CO[C@@H](c6cccs6)OC5[C@H](O)[C@H]3O)C3COC(=O)[C@@H]32)OCO4)cc(OC)c1O (stereo not given in full),3.06% (active)
7,CCC(c1ccccc1)c1noc(CCN(CC)CC)n1 (stereo not given),83%
8,COc1ccc(-c2csc(NC(=O)c3cc(O)c(O)c(O)c3)n2)cc1,28%
9,COC(=O)CCC1=C(C)C(C)=N/C1=C\c1[nH]c(-c2ccc[nH]2)cc1OC,-29.7% (active)
10,CC/C=C\C=C/C(=O)N/C=C/CC1Cc2cccc(O)c2C(=O)O1 (stereo not given),47.5%
11,CCN1CCN(c2cc(-c3cn[nH]c3-c3cc(C)cc(OC)c3)nc(-c3cccnc3)n2)CC1,52%
12,C=C(C[C@@](O)(C(=O)Oc1ccccc1)C(=O)C1CCCCC1)c1ccccc1,101%
13,S=c1[nH]nc2sc3ccccc3n12,92.7%
14,O=C(Nc1ccc(Cl)cc1)c1cc2c(cc1O)[nH]c1ccccc12,-9.5% (active)
15,CC(C)(C)c1ccc(C(O)CCCN2CCC(C(O)(c3ccccc3)c3ccccc3)CC2)cc1 (stereo not given),-13.2% (active)
16,OCc1nnn(-c2ccccc2)c1CO,106%
17,CC(O)c1nc2c(c(=O)n(C)c(=O)n2C)n1C (stereo not given),117%
18,O=[N+]([O-])c1ccc(N/N=C/c2c(O)ccc3ccccc23)nc1,10.5%
19,Clc1ccc2nc(Cl)c3ccccc3c2c1,83%
20,CC(c1cc(Cl)ccc1O)c1cc(Cl)ccc1O,52.1%

row,Structure (SMILES),growth
1,CCc1ccc(CCN2C(=O)c3ccccc3C2=O)nc1,109%
2,CCN1C(=O)c2ccc3c4c(ccc(c24)C1=O)C(=O)N(CCCNCc1ccccc1OC)C3=O,-51.7% (active)
3,Clc1ccc(CCC(Cn2ccnc2)Sc2c(Cl)cccc2Cl)cc1 (stereo not given),34.6%
4,CC(C)C/C(=N\NC(=O)c1ccncc1)c1cc(Cl)ccc1O,3.56% (active)
5,CCOC(=O)c1ccccc1OC(=O)NNc1ccccc1,17.9%
6,Cc1nc2cc(NC(=O)CN3CCN(CCN4C(=O)c5cccc6cccc(c56)C4=O)CC3)ccc2s1,9.64% (active)
7,CCCCCCCCCCSc1ncnc2nc[nH]c12,72.5%
8,CCOc1cc(C(C)(C)C)ccc1C1=N[C@H](c2ccc(Cl)cc2)[C@H](c2ccc(Cl)cc2)N1C(=O)N1CCN(CC#Cc2cccc3c2CN([C@@H]2CCC(=O)NC2=O)C3=O)CC1,-13.3% (active)
9,COc1ccc(C2CC(c3cccc(Nc4ccnc5cc(Cl)ccc45)c3)=NN2C=O)cc1 (stereo not given),15.8%
10,COc1c(O)cc2oc3cc(O)c(CC=C(C)C)c(O)c3c(=O)c2c1C/C=C(\C)CCC=C(C)C,6.16% (active)
11,COc1ccc(-c2nc3sccn3c2-c2ccnc(S(C)(=O)=O)n2)cc1,87.2%
12,C[n+]1ccc(Nc2ccc(NC(=O)c3ccc(Nc4cc[n+](C)c5ccc(N)cc45)cc3)cc2)cc1,97.5%
13,COc1ccc(C2CC(c3ccc(OC)c(OC)c3)=NN2C(=O)c2cc(OC)c(OC)c(OC)c2)c(OC)c1 (stereo not given),106%
14,C/C(=N/N=C(N)N)c1ccc(N)cc1,109%
15,Cc1cc2cn3c4cccnc4[nH]c(=O)c3c2cc1C,18.4%
16,CCCCCCCC/C=C\CCCCCCCCOc1ccccc1CC(=O)NCC[N+]1(C)CCCC1,65%
17,O=c1c(O)cccn1CCCNCCCN(CCCn1cccc(O)c1=O)CCCn1cccc(O)c1=O,160%
18,O=[N+]([O-])c1cnc(Sc2ccncn2)c([N+](=O)[O-])c1,-41.2% (active)
19,N#CCCN(CCO)c1ccccc1,90%
20,c1cncc(CNc2ccccc2-c2nnc(Nc3ccc4c(c3)OCO4)o2)c1,18.6%
